Data on 7 compounds can be found in ChEMBL document CHEMBL1961873, “Compounds: GSK PKIS; Assays: Nanosyn kinase panel” (2012).

In assay [1] the target is High affinity nerve growth factor receptor (Homo sapiens) (UniProt P04629). The settings on record: at 1 µM.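 Note: each value is the mean percent inhibition of TRKA.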
Assay [2] addresses BDNF/NT-3 growth factors receptor (Homo sapiens) (UniProt Q16620). The settings on record: at 0.1 µM.
Assay [3] has the same target. Conditions: at 1 µM.
Assay [4] concerns the target NT-3 growth factor receptor (Homo sapiens) (UniProt Q16288). Conditions: at 0.1 µM.
For assay [5] the target is unchanged. The settings on record: at 1 µM.
The target of assay [6] is T1, Tyrosine-protein kinase TXK (Homo sapiens) (UniProt P42681).
T1 sequence (whole entry): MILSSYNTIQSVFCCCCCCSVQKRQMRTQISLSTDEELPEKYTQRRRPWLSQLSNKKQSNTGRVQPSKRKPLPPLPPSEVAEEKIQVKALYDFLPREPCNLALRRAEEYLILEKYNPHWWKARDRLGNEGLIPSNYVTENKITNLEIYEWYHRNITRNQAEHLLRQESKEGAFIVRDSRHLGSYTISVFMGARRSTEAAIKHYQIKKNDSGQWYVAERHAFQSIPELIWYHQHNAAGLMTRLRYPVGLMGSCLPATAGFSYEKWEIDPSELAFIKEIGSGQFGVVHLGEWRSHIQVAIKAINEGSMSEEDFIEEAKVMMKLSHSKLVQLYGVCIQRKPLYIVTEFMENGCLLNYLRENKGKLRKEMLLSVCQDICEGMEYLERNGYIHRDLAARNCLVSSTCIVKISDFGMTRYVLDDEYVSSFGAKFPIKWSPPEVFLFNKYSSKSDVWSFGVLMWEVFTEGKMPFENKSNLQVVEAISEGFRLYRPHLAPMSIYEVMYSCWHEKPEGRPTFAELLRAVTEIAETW
The settings on record: at 0.1 µM.

In assay [7] the target is T1, Tyrosine-protein kinase TXK (Homo sapiens). The settings on record: at 1 µM.
The target of assay [8] is Non-receptor tyrosine-protein kinase TYK2 (Homo sapiens) (UniProt P29597). Conditions: at 0.1 µM.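 Note: each value is a mean of the inhibition readings.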
Non-receptor tyrosine-protein kinase TYK2 (Homo sapiens), sequence (P29597 whole entry): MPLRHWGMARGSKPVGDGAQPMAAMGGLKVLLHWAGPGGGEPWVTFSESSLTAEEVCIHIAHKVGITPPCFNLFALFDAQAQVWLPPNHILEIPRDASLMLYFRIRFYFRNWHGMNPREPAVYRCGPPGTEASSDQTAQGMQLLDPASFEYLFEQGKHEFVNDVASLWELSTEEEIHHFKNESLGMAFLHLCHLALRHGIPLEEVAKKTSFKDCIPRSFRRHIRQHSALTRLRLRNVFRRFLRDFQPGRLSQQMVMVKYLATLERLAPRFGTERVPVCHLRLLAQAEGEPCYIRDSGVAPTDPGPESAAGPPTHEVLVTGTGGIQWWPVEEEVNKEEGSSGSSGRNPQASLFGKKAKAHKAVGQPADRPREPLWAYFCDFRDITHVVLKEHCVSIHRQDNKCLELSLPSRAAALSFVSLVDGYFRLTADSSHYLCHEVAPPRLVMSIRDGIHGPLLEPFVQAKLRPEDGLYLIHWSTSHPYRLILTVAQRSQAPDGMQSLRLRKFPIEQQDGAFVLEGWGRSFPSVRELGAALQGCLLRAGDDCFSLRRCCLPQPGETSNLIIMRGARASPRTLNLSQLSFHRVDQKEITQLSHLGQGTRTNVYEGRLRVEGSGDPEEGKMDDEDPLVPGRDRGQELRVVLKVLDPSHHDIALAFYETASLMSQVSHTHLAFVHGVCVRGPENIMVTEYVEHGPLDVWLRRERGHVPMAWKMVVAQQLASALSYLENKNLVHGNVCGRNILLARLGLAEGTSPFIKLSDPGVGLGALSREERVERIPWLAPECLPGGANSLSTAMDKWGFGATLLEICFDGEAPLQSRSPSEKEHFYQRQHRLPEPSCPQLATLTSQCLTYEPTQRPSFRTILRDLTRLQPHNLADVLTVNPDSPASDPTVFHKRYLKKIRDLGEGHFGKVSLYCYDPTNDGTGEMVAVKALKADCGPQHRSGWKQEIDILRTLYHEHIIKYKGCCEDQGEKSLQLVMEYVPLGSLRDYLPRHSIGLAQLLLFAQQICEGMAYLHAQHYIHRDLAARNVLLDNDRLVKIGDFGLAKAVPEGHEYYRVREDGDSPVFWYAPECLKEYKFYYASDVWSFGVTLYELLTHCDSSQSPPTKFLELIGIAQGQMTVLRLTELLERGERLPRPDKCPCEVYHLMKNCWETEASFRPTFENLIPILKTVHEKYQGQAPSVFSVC
For assay [9], the target named is T2, Dual specificity protein kinase TTK (Homo sapiens) (UniProt P33981).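 Note: reported figures are mean TTK inhibition at 1 µM.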
T2 sequence (whole entry): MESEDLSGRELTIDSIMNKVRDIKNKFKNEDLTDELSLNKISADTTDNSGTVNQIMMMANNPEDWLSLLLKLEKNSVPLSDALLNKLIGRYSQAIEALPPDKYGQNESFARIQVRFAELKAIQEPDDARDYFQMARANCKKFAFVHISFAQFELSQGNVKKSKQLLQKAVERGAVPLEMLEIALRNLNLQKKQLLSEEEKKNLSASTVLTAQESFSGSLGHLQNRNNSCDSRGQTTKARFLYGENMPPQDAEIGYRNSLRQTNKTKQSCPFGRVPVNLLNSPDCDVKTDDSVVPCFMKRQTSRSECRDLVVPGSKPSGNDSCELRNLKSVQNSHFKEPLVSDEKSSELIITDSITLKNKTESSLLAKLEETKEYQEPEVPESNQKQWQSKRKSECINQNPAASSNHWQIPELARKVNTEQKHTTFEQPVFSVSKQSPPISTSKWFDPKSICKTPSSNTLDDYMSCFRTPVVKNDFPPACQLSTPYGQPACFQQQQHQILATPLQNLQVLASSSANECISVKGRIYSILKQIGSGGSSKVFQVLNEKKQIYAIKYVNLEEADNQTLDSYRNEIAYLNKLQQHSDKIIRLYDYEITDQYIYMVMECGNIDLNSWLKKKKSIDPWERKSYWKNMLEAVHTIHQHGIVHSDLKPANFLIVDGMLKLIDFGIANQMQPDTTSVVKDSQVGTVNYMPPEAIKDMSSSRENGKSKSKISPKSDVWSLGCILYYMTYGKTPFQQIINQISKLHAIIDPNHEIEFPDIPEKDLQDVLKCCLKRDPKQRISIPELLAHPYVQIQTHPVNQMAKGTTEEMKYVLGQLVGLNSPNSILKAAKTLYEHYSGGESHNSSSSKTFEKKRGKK
Conditions: at 1 µM.

For assay [10], the target named is T3, Aurora kinase A (Homo sapiens) (UniProt O14965).
T3 sequence (whole entry): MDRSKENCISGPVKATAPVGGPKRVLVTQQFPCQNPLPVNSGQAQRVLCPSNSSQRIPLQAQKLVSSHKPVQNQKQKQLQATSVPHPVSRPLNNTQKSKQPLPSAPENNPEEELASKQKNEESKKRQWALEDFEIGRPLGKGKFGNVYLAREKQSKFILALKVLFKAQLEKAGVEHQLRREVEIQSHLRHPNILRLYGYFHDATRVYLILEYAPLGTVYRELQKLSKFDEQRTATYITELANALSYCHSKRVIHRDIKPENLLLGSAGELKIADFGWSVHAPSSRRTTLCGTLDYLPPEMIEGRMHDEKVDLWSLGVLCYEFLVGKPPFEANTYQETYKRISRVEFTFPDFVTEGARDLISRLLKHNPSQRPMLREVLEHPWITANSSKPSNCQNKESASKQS
Conditions: at 0.1 µM.

Assay [11] has as its target T3, Aurora kinase A (Homo sapiens). The settings on record: at 1 µM.
For assay [12], the target named is Aurora kinase B (Homo sapiens) (UniProt Q96GD4). The settings on record: at 0.1 µM.
Aurora kinase B (Homo sapiens), sequence (Q96GD4 whole entry): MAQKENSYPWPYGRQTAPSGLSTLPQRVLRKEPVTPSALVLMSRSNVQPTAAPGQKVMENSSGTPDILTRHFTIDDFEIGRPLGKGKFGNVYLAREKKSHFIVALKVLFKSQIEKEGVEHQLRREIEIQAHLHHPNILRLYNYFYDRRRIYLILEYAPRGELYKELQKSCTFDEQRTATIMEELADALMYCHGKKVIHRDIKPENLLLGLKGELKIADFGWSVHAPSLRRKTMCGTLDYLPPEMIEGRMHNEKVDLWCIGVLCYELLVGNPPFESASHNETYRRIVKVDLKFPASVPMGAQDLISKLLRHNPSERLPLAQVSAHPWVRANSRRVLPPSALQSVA
The target is the same in assay [13]. The settings on record: at 1 µM.
For assay [14], the target named is T4, Aurora kinase C (Homo sapiens) (UniProt Q9UQB9).
T4 sequence (whole entry): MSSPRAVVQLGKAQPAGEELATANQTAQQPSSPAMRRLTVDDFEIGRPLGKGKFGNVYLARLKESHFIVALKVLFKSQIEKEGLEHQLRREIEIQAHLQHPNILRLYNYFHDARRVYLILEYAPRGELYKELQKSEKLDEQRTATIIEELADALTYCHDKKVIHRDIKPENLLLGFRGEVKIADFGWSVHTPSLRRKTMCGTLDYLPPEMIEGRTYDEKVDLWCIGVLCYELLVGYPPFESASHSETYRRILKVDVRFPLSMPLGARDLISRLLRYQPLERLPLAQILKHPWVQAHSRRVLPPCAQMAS
The settings on record: at 0.1 µM.

Assay [15] deals with T4, Aurora kinase C (Homo sapiens). Conditions: at 1 µM.
Assay [16] concerns the target Serine/threonine-protein kinase 10 (Homo sapiens) (UniProt O94804). Conditions: at 0.1 µM.
Assay [17] shares this target. The settings on record: at 1 µM.
Assay [18] deals with T5, Mitogen-activated protein kinase kinase kinase kinase 2 (Homo sapiens) (UniProt Q12851).
T5 sequence (whole entry): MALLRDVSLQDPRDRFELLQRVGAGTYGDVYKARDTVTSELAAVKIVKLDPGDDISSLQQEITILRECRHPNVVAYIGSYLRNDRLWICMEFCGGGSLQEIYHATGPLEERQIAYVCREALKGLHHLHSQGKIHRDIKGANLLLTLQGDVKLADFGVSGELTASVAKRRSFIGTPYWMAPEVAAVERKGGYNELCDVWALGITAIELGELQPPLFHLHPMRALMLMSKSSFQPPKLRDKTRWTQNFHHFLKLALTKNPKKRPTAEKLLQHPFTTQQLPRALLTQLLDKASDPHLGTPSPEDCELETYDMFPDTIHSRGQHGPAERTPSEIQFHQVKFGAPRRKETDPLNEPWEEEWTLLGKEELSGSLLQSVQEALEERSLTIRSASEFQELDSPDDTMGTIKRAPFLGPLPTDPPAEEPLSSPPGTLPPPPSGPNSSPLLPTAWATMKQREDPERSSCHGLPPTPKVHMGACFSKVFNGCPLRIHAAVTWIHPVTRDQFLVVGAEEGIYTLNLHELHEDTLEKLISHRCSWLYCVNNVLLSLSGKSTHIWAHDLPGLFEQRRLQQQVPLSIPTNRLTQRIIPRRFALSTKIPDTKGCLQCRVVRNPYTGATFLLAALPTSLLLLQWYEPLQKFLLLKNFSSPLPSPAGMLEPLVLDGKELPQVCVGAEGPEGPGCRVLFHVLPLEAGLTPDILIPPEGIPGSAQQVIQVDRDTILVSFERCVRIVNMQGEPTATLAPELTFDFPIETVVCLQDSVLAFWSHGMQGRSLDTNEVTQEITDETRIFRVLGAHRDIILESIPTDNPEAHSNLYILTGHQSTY
The settings on record: at 0.1 µM.

For assay [19], the target named is T5, Mitogen-activated protein kinase kinase kinase kinase 2 (Homo sapiens). The settings on record: at 1 µM.
Assay [20] has as its target Mitogen-activated protein kinase kinase kinase kinase 4 (Homo sapiens) (UniProt O95819). Conditions: at 0.1 µM.

Serine/threonine-protein kinase 10 (Homo sapiens), sequence (O94804 whole entry, looked up): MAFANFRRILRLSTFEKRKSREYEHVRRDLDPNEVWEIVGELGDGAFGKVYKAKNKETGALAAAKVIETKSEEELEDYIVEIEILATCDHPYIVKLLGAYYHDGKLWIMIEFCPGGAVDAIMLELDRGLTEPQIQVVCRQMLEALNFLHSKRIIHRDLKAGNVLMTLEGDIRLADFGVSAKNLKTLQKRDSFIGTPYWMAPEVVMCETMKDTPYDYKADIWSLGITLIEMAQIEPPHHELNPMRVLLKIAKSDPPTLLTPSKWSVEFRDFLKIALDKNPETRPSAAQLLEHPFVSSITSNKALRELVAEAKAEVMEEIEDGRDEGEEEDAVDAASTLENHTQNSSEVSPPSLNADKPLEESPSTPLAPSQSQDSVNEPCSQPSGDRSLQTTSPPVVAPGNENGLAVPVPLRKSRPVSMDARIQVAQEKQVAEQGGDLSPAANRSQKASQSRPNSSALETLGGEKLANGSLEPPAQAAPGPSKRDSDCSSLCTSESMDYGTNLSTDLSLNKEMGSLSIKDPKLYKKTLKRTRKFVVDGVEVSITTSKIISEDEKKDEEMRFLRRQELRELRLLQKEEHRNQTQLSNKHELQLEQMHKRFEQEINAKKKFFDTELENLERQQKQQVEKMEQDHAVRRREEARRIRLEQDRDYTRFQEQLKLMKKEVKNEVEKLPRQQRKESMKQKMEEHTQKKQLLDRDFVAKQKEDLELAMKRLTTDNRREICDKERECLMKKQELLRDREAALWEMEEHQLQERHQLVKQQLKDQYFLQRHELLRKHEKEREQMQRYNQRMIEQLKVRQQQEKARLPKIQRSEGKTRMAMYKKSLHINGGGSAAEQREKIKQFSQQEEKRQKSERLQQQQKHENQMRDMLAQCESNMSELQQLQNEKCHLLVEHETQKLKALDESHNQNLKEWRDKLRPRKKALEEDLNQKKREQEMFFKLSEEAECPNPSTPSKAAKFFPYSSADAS
NT-3 growth factor receptor (Homo sapiens), sequence (Q16288 32-839 limits assumed): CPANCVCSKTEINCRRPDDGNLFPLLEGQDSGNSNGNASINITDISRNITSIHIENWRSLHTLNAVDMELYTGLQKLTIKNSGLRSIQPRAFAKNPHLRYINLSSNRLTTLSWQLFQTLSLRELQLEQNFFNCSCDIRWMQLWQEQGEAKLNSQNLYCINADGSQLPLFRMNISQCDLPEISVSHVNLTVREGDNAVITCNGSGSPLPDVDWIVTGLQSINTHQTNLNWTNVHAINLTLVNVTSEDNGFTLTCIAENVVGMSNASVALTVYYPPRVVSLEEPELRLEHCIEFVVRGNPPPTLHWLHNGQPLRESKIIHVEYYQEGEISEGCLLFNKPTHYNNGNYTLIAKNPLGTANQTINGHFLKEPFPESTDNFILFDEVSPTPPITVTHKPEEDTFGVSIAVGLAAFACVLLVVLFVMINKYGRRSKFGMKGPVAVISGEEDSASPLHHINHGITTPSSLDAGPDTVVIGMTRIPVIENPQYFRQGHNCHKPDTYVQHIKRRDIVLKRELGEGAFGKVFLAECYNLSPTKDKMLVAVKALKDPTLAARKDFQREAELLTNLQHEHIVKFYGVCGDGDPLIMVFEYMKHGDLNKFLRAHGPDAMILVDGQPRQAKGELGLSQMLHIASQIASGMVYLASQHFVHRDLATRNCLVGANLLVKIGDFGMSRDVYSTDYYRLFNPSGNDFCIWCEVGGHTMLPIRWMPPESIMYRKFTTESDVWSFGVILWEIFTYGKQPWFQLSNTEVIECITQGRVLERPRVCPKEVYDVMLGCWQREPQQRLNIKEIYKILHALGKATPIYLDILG
High affinity nerve growth factor receptor (Homo sapiens), sequence (P04629 33-796 limits assumed): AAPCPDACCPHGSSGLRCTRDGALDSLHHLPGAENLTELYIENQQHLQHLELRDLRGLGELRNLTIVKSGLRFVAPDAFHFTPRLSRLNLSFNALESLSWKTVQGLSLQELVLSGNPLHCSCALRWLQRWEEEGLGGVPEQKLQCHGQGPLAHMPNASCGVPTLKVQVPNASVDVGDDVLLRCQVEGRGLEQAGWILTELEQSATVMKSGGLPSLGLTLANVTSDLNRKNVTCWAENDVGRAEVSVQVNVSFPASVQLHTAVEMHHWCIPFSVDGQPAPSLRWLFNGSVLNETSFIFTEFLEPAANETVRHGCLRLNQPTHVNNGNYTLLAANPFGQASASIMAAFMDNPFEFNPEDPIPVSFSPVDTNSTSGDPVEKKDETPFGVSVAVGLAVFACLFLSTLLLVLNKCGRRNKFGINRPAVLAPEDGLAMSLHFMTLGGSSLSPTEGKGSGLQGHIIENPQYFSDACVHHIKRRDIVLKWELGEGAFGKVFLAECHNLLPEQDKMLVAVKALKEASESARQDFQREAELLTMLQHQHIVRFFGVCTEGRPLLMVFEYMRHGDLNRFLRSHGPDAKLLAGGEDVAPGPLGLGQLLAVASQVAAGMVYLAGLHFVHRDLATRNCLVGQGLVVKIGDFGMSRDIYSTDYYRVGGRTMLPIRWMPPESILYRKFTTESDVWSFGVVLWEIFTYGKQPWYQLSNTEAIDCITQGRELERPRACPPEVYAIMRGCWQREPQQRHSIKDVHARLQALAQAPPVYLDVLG
BDNF/NT-3 growth factors receptor (Homo sapiens), sequence (Q16620 32-822 limits assumed): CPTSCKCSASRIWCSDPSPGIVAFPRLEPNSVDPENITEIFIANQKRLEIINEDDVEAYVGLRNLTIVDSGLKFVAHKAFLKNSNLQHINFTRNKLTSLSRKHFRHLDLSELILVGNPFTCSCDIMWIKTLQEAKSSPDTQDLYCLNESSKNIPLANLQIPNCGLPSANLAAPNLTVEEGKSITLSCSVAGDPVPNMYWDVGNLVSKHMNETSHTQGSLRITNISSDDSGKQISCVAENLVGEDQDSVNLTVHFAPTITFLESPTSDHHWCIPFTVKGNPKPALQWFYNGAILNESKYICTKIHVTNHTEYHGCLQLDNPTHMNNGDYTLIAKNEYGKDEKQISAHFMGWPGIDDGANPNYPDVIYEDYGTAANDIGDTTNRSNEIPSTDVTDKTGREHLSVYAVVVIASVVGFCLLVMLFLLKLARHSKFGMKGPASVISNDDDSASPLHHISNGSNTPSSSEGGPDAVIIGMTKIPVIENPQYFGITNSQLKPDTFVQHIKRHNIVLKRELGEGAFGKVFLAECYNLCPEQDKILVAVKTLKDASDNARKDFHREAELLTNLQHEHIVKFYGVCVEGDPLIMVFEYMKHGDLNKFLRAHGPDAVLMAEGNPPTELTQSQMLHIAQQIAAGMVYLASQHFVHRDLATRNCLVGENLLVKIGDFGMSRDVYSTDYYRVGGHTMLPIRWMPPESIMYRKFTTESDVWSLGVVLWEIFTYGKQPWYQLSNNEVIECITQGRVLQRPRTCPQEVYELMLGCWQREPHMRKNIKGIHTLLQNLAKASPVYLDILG

Broadly, the inhibition is the change of the read-out against control, counted positive when it falls. In the case of `Nc1nc(-c2cccc(Cl)c2)c(-c2ccc3ncccc3n2)s1`, the inhibition in assay [1] was -0.34%; in [2], 2.86%; in [3] it was 7.16%; in [4], 2.95%; in assay [5], 5.02%; in assay [6], 4.04%. The inhibition in assay [7] is 4.05%; in [8], -3.11%; in assay [9], -0.66%; in assay [10] it was 2.19%; in [11], 4.83%; in [12] it was 3.18%. Besides, the inhibition in assay [13] was 5.58%; in assay [14], 1.1%; in [15], -2.15%; in assay [16] it was 8.2%; in assay [17] it was 14.4%; in [18], 1.48%. Moreover, the values for the inhibition in assay [19] and in [20] were 3.7% and 12.6%, respectively.
Turning to `NC(=O)c1sc(-n2cnc3ccc(C(F)(F)F)cc32)cc1OCc1ccccc1Br`, the inhibition came to 1.97% in assay [1]; 4.43% in assay [2]; 2.79% in assay [3]; 4.04% in [4]; 4.67% in [5]; 1.39% in assay [6]. For the same compound, the inhibition in assay [7] was -0.88%; in [8] it was -4.87%; in assay [9] it was 9.08%; in assay [10], 2.74%; in [11], 5.5%; in assay [12], 2.77%. The inhibition is 5.43% in assay [13]; -0.7% in assay [14]; -6.73% in [15]; 9.21% in [16]; 26% in assay [17]; 0.79% in assay [18]. The inhibition in [19] is 8.19%; in [20], 4.62%.
On to `COc1cc(Nc2nccc(Nc3ccc4c(C)n[nH]c4c3)n2)cc(OC)c1OC`, for which the inhibition in assay [1] is 64.1%; in [2], 4.63%; in assay [3], 41%; in [4] it was -0.03%; in [5], 17.3%; in [6], 23.9%. The inhibition in [7] is 61.9%; in assay [8], -1.55%; in assay [9] it was 8.41%; in assay [10] it was 10.2%; in [11] it was 66.5%; in assay [12], 5.08%. Further, the inhibition in assay [13] is 24.2%; in [14], 7.34%; in assay [15], 79.7%; in assay [16], 26.1%; in assay [17], 77.6%; in assay [18] it was 3.12%. For the same compound, the inhibition in [19] is 7.42%; in [20], 2.17%.
As to `CCOc1ccc2c(-c3ccnc(Nc4cccc(C(F)(F)F)c4)n3)cnn2n1`, the inhibition in assay [1] is 0.26%; in [2] it was 0.03%; in assay [3], 2.11%; in assay [4], 0.07%; in [5] it was 3.18%; in [6] it was -0.13%. Besides, the inhibition in assay [7] is 3.47%; in assay [8] it was -0.74%; in assay [9], 4.11%; in assay [10], 1.41%; in [11] it was 7.68%; in assay [12] it was 6.17%. Moreover, the inhibition in assay [13] worked out at 9.87%; in assay [14], 2.6%; in assay [15] it was 12.5%; in assay [16], 4.81%; in [17], 12.9%; in assay [18], 0.42%. Besides, the results for the inhibition in assay [19] and in assay [20] were 6.12% and 0.65%, respectively.
As for `CCn1c(-c2nonc2N)nc2c(C#CC(C)(C)O)nc(OC[C@H](N)c3ccccc3)cc21`, the inhibition in assay [1] was 3.54%; in assay [2], 1.58%; in assay [3], 2.5%; in assay [4], 1.64%; in [5] it was 6.42%; in [6] it was 7.32%. Also, the inhibition in assay [7] was 3.73%; in assay [8] it was -2.11%; in assay [9], 11.2%; in [10], 2.4%; in [11], 2.98%; in assay [12], 3.29%. Besides, the inhibition in assay [13] is 5.24%; in assay [14], 1.89%; in [15], 2.08%; in [16] it was 7.07%; in assay [17] it was 28.8%; in assay [18] it was 3.33%. Besides, the results for the inhibition in assay [19] and in assay [20] were 16% and 4.79%, respectively.
In the case of `Fc1ccc(-c2cc(-c3c[nH]nc3-c3ccccn3)ccn2)cc1`, the inhibition was found to be 0.04% in [1]; 4.04% in [2]; 4.77% in assay [3]; 4.06% in assay [4]; 3.45% in [5]; 3.64% in [6]. Further, the inhibition in assay [7] is 2.28%; in assay [8] it was -1.71%; in assay [9], 9.65%; in assay [10], 3.15%; in assay [11], 4.79%; in assay [12] it was 2.48%. Besides, the inhibition in assay [13] was 5.17%; in assay [14] it was -0.57%; in assay [15], -4.87%; in assay [16], 6.15%; in assay [17], 11.2%; in [18] it was -0.05%. In addition, the inhibition stood at 1.6% in assay [19] and 13.7% in [20].
Consider `COc1ccc(-c2nn3ncccc3c2-c2ccnc(Nc3ccc4c(c3)OCCO4)n2)cc1`, for which the inhibition in [1] is 20.2%; in assay [2] it was 1.61%; in assay [3], 18.7%; in assay [4], -1.55%; in assay [5], 6.72%; in [6], -0.79%. Moreover, the inhibition is 3.19% in assay [7]; -1.16% in [8]; 11.6% in assay [9]; 18.5% in assay [10]; 63.2% in assay [11]; 3.61% in assay [12]. In addition, the inhibition stood at 17.4% in [13]; 6.73% in [14]; 46.8% in assay [15]; 11.2% in [16]; 55.1% in [17]; 0.69% in assay [18]. The results for the inhibition in assay [19] and in assay [20] were 4.16% and 0.61%, respectively.
